Measurements published in ChEMBL document CHEMBL3988442, “University of Dundee, Small-Polar-MMV Screening Library” (2021).
About 950 (1.4%) of roughly 69,000 compounds showed an effect of 50% or more. What follows is part of a selection rich in strong results, with near analogues and random picks from the rest.

Each molecule was assayed on Mycobacterium tuberculosis (assay: Cornell M. t heat shock assay; also: in the data most compounds retested in dose-response had high values).
Assay type: functional, organism-based
Parameters: dose or concentration left out as unconfirmed

Point of comparison: Cl.c1ccc(CN2CCNCC(Cc3cnccn3)C2)cc1 (stereo not given), “Percent Effect” value -10.09%. Against it:
- COc1cccc(CC(=O)N2CC[C@@H](OC)[C@@H]2Cc2cccnc2)c1.O=C(O)C(F)(F)F — higher, 11.27%
- Cc1nnc(CN(C)C2CCCN(Cc3noc(C4CC4)n3)C2)o1 (stereo not given) — higher, -4.888%
- CCOC1COC2(CCN(CC3CC3)CC2)C1.O=C(O)C(F)(F)F (stereo not given) — lower, -11.36%
- Cc1ccc(-c2nc(CNC(C)Cn3cccn3)cs2)o1 (stereo not given) — higher, 55.14%
- COc1cccc(-c2nc(CNCc3cccnc3)cs2)c1 — lower, -18.41%
- CC(Cn1cccn1)NCc1csc(-c2ccccc2)n1 (stereo not given) — higher, 29.32%
- Cc1ccc(-c2nc(CN3CCOC(Cn4cccn4)C3)cs2)o1 (stereo not given) — higher, 19.35%
- COc1ccc(-c2noc(CNC(C)Cn3cccn3)n2)c(OC)c1 (stereo not given) — lower, -27.41%
- COc1ccc(-c2nc(CNC(C)Cn3cccn3)cs2)cc1 (stereo not given) — higher, 58.05%
- COc1cccc(-c2nc(CNC(C)Cn3cccn3)cs2)c1 (stereo not given) — higher, 89.4%
- O=C(NCc1ccccn1)[C@@H]1COC[C@H]2CN(C3CCOCC3)C[C@H]21.O=C(O)C(F)(F)F.O=C(O)C(F)(F)F — higher, 0.9957%
- CC(=O)N1CCN(c2cncc(C3CCNCC3)n2)CC1.Cl — higher, -8.785%
- O=C(O)C(F)(F)F.O=C(c1ccccc1)N1CCOC2(CCN(Cc3cccs3)CC2)C1 — lower, -35.41%
- Cc1ccc(CN2Cc3nnn(C)c3C(COCC3CC3)C2)s1.O=C(O)C(F)(F)F (stereo not given) — lower, -11.83%
- O=C(O)C(F)(F)F.c1cnc(N2CCOCC3(CN(Cc4cc[nH]n4)CCO3)C2)nc1 (stereo not given) — lower, -18.22%
- O=C(CCC1CCCC1)N1CCC(c2cc3ncccc3c(O)n2)CC1 — higher, 59.08%
- CCCC(=O)N1CCC(c2cc3cccnc3c(O)n2)CC1 — lower, -11.07%
- CCCC(=O)N1CCCC(c2cc3cccnc3c(O)n2)C1 (stereo not given) — lower, -27.54%
- CCOCC(=O)N1CCC(c2cc3ncccc3c(O)n2)CC1 — higher, -9.964%
- O=C(CC1CCCC1)N1CCC(c2cc3ncccc3c(O)n2)CC1 — higher, 63.36%
- COCC(=O)N1CCC(c2cc3ncccc3c(O)n2)CC1 — higher, 10.22%
- CC(C)N(C)Cc1nnn2c1CN(Cc1cccnc1)CCC2.O=C(O)C(F)(F)F.O=C(O)C(F)(F)F.O=C(O)C(F)(F)F — higher, -0.7766%
- CC(C)n1c(=O)nc2n1C(=O)N(c1ccc(Cl)cc1)C2 — higher, 4.407%
- CCOC(=O)[C@]12CCCN(Cc3cccs3)C[C@H]1CN(CC(C)C)C2.O=C(O)C(F)(F)F.O=C(O)C(F)(F)F — higher, 26.18%
- O=C(CN1CC(c2nc(-c3ccco3)no2)C1)NCCc1ccccc1.O=C(O)C(=O)O — higher, -7.325%
- CS(=O)(=O)Cc1ccc(Cl)cc1NCc1ccccc1F — higher, 52.35%
- CC(CS(C)(=O)=O)NCc1cc(Cl)ccc1F (stereo not given) — lower, -12.53%
- CN(C)C(=O)Cc1ccccc1NCc1cccc(F)c1F — higher, -10.01%
- CS(=O)(=O)Cc1ccc(Cl)cc1NCc1cccc(F)c1F — higher, 57.79%
- O=C(Cc1cccc(F)c1F)NS(=O)(=O)c1ccc(Cl)cc1F — lower, -11.18%
- CS(=O)(=O)Cc1ccccc1NCc1cc(Cl)ccc1Cl — lower, -12.17%
- Cn1nc(C(=O)N2CCOCC2)cc1C(=O)Nc1ccc(Cl)cc1Cl — higher, 13.26%
- Cc1sc(NC(=O)CN(C)CCOc2cccc(F)c2)c(C)c1C — higher, 3.214%
- CN(CCOc1cccc(F)c1)CC(=O)Nc1ccncc1 — lower, -17.11%
- Cc1csc(NC(=O)CN(C)CCOc2cccc(F)c2)n1 — higher, 95.41%
- CCc1oc(C(=O)N2CC[C@H]3CC[C@@H](C2)N3)cc1CN(CC)CC — lower, -18.46%
- CN(C)C(=O)N1C[C@@H]2CC[C@H](C1)N(Cc1nnc(C3CC3)o1)C2 — higher, 104.3%
- CN(C)C(=O)N1C[C@@H]2CC[C@H](C1)N(Cc1nnc(-c3ccco3)o1)C2 — higher, 3.686%
- CN(C)C(=O)N1C[C@@H]2CC[C@H](C1)N(Cc1nnc(-c3ccccc3)o1)C2 — higher, 16.99%
- CNc1ncc2c(n1)CN(CCc1ccc(F)cc1)C2=O — lower, -20.93%
- CNC(=O)[C@H]1CO[C@H]2CCN(c3ncc(F)cn3)C[C@H]2C1.O=C(O)C(F)(F)F — lower, -11.38%
- Cc1nn(C)cc1CN(C)C(=O)c1ccccn1 — lower, -16.12%
- CCn1nc(C)c(CN(Cc2ccccn2)Cc2ccccc2Cl)c1C — higher, 58.2%
- Cn1cc(CN(Cc2ccccn2)Cc2ccccc2Cl)cn1 — higher, 20.97%
- Cc1nn(C)cc1CN(Cc1ccccn1)Cc1ccccc1Cl — higher, 53.11%
- CCn1nc(C)c(CN(CCCN(C)C)Cc2ccccn2)c1C — higher, -9.336%
- CCn1nc(C)c(CN(CCOC)Cc2ccccn2)c1C — higher, -2.912%
- O=C(O)C(=O)O.c1cncc(CN2CCC(c3ccc4c(c3)OCO4)CC2)c1 — higher, -6.288%
- CC(C)CS(=O)(=O)N1C[C@H]2C[C@H](C(=O)N3CCCC3)[C@@H](C1)O2 — higher, 18.86%
- CSc1ccc(CN2C[C@@H]3CC[C@@](O)(c4ccc(C)cn4)[C@@H]3C2)cc1 — higher, 28.36%
- C[C@H]1CN(c2ccccn2)C[C@@]12CCN(Cc1cccnc1)C2=O.O=C(O)C(F)(F)F.O=C(O)C(F)(F)F — higher, -8.389%
- O=C(CS(=O)(=O)c1ncccc1Cl)NC1CCCc2ccccc21 (stereo not given) — higher, 57.06%
- O=C(CS(=O)(=O)c1ccc(Cl)cc1)NC1CCCc2ccccc21 (stereo not given) — higher, 17.58%
- O=C(CS(=O)(=O)c1ccccn1)NC1CCCc2ccccc21 (stereo not given) — higher, 34.88%
- COc1ccc(CN2CCn3cccc3C2C)cc1F (stereo not given) — higher, 13.47%
- COc1ccc(C)cc1CN1CCn2cccc2C1C (stereo not given) — higher, 86.02%
- COc1ccc(C(C)=O)cc1CN1CCn2cccc2C1C (stereo not given) — higher, 9.9%
- CCOc1ccccc1C1CCCN1.Cl (stereo not given) — higher, 3.065%
- COc1cc(CNCC(O)c2ccccc2)cc2c1OCO2.Cl (stereo not given) — higher, -7.292%
- O=C(O)C(F)(F)F.O=C(c1ccco1)N1CC2(CCNCC2)c2cc(Cl)ccc21 — lower, -24.85%
- O=C(O)C(F)(F)F.O=C(O)C(F)(F)F.c1cnc(N2CCC3(CCN(Cc4ccncc4)CC3)CC2)nc1 — higher, 6.802%
- c1ccc2c(CC3CN(Cc4nccs4)CCO3)cccc2c1 (stereo not given) — higher, -8.986%
- Cc1cccnc1CN1CCOC(Cc2cccc3ccccc23)C1 (stereo not given) — higher, 106.2%
- CCc1nc(C)c(CN2CCOC(Cc3cccc4ccccc34)C2)[nH]1 (stereo not given) — higher, 8.588%
- CCN1CCc2c(sc3c2C(=O)NC(/C=C/c2ccco2)N3)C1 (stereo not given) — lower, -25.76%
- O=C(Cc1cnccn1)N1C[C@H]2CC[C@@H]1CN(Cc1cscn1)C2 — higher, -4.902%
- O=C(NCCc1ccccn1)C1(n2cnnn2)CCCCC1 — higher, -1.374%
- O=C(NCCc1c[nH]c2ccccc12)C1(n2cnnn2)CCCCC1 — higher, 102.3%
- Cc1cccc(NC(=O)C2(n3cnnn3)CCCCC2)n1 — lower, -23.83%
- O=C(Nc1ccccn1)C1(n2cnnn2)CCCCC1 — higher, 4.562%
- O=C(NCCc1c[nH]c2ccc(F)cc12)C1(n2cnnn2)CCCCC1 — higher, 102.2%
- O=C(NCCc1cccc(F)c1)C1(n2cnnn2)CCCCC1 — higher, 90.07%
- Cc1ccnc(NC(=O)C2(n3cnnn3)CCCCC2)c1 — lower, -14.84%
- O=C(NCCc1c[nH]c2ccccc12)C1CCC(Cn2cnnn2)CC1 (stereo not given) — higher, 2.28%
- Cc1cccnc1NC(=O)C1(n2cnnn2)CCCCC1 — higher, 10.66%
- Cl.O=c1c2sccc2nc2n1CCN(Cc1ccsc1)CC2 — lower, -19.75%
- Cc1cccc(CN2CC[C@@H]3[C@@H]2CCN3C(=O)Cc2ccsc2)n1.O=C(O)C(F)(F)F.O=C(O)C(F)(F)F — lower, -13.99%
- CO[C@H]1C[C@@H]2CN(C(=O)c3n[nH]c4c3CCCC4)C[C@@H]2C1 — lower, -12.29%
- Cc1ccc(N2CC[C@@H]3[C@@H]2CCN3Cc2ccsc2)nn1.O=C(O)C(F)(F)F.O=C(O)C(F)(F)F — lower, -10.53%
- Cn1ccnc1CN1CCC2(CC1)COCCN(S(C)(=O)=O)C2.O=C(O)C(F)(F)F — higher, 17.11%
- NC(=O)CN1CCCC1c1csc(Nc2cnccn2)n1 (stereo not given) — higher, 58.45%
- CC(=O)N1CCCC1c1csc(Nc2cnccn2)n1 (stereo not given) — higher, -5.066%
- NC(=O)CN1CCC(c2csc(Nc3cnccn3)n2)CC1 — lower, -13.81%
- CS(=O)(=O)CCC(=O)NC1(c2cccc(C(F)(F)F)c2)CCC1 — lower, -20.78%
- COC[C@@]12CCC[C@@H]1CN(C(=O)Cc1ccccn1)C2.O=C(O)C(F)(F)F — higher, 12.87%
- Cc1ncc(CN2CCC(c3nc4cc(Cl)ccc4o3)CC2)s1 — lower, -15.08%
- Fc1ccc2[nH]c(C3CCCN3CCCn3cccn3)nc2c1 (stereo not given) — lower, -23.88%
- O=C(CN1CCCC1c1nc2cc(F)ccc2[nH]1)NCc1ccccn1 (stereo not given) — lower, -20.62%
- CCc1nc(C2CCCN2CCc2ccccn2)no1 (stereo not given) — higher, 107.9%
- Cc1nc(C2CCCN2CCc2ccccn2)no1 (stereo not given) — higher, -5.804%
- Fc1ccc2[nH]c(C3CCCN3CCc3ccccn3)nc2c1 (stereo not given) — higher, 61.35%
- CC(C)c1nc(C2CCCN2CCc2ccccn2)no1 (stereo not given) — lower, -39.31%
- CS(=O)(=O)N1CCc2ccc(=O)n(CCN3CCCC3)c2CC1.O=C(O)C(F)(F)F — higher, 21.99%
- Cc1nnc(N2CCCC3(CN(Cc4cnn(C)c4)CCO3)C2)o1.O=C(O)C(F)(F)F.O=C(O)C(F)(F)F (stereo not given) — lower, -20.31%
